# Assay outcomes (PubChem BioAssay)
# The list is not random: actives were taken first. Their share in the collection is about 12%.
# CHX counter: Cycloheximide Counterscreen for Small Molecule Inhibitors of Shiga Toxin. max response, %. AID 2314, 2010. cell reporter, cycloheximide protein synthesis inhibition counterscreen. 12% of 300,000 active; in the data active means max response mostly above about 13%, no sharp cut-off; inactive means mostly below about 14%; further: read at 38.3 µM for the half of the compounds with a filed dose; 0% is about no effect
# SARS PLP yeast: qHTS of Yeast-based Assay for SARS-CoV PLP; Potency, µM (doses to about 32.9 µM), inactives show at the top dose activity, positive = growth rescue, actives largely listed as activators; S. cerevisiae expressing SARS-CoV PLpro, growth rescue; 0.19% of 330,000 active; further: potency means the concentration at half of the fitted maximal effect; 0% is about no effect; nearly all actives have a fitted effect of over 55% in size
# Shiga toxin inh: A qHTS for Small Molecule Inhibitors of Shiga Toxin; Vero cells, Shiga toxin protein synthesis inhibition reporter; inhibition, % at 38.7 µM; 9.2% of 290,000 active; in the data active means inhibition mostly above about 28%, no sharp cut-off; inactive means mostly below about 43%; further: 0% is about no effect
# NS1 inh: qHTS Assay for Inhibitors of Influenza NS1 Protein Function; Potency, µM (titrated, usually from 46.1 µM), without a hit: top-dose activity, positive = more growth; 0.4% of 270,000 active; AID 2326, 2010; further: potency means the concentration at half of the fitted maximal effect; actives are rising curves; nearly all actives have a fitted effect of over 50% in size
#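 S. cerevisiae expressing influenza A NS1, grown in glucose, washed, then diluted 1:100 into pH 6.0 -URA galactose medium with 23 nl compound. Growth recovery read as OD600; NS1-free strain serves as control.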
# * = called active by the depositor; ? = inconclusive; . = no result given; + = active, no number. Unless noted, the call rests on the fitted dose curve.
SMILES,CHX counter,SARS PLP yeast,Shiga toxin inh,NS1 inh
O=C(/C=C/c1ccc(Cl)cc1)NC1CCS(=O)(=O)C1 (stereo not given),-1.6,1.1%,12.0,.
O=C(/C=C/c1cccc(O)c1)c1ccc(N2CCOCC2)cc1,38.2*,-0.8%,102.0*,-5.9%
Nc1ccc(C(=O)Nc2nc3ccccc3s2)cc1,40.8*,-17.5%,41.7*,-11.1%
Nc1nnc(SCCOc2ccc(Br)cc2)s1,18.4*,-20.6%,36.8,-60.0%
COC(CNC(=O)[C@H](Cc1ccccc1)N1Cc2ccccc2C1=O)OC,-0.5,0.4%,-3.0,2.5%
CCOc1ccc(NC(=O)C2CC(=O)N(c3ccccc3F)C2)cc1 (stereo not given),1.4,-1.8%,7.2,-4.5%
CN(C)CCNc1c2c(nc3nnnn13)CCCC2,-3.0,1.0%,-11.6,.
Cc1ccc(NC(=O)C2CCCN(S(=O)(=O)c3cccnc3)C2)c(C)c1 (stereo not given),-3.8,7.6%,-3.9,-7.0%
Cc1cccc(NC(=O)CNC(=O)CNC(=O)Cc2ccccc2)c1,0.8,7.4%,-12.9,8.9%
Cc1ccccc1NC(=O)/C=C/c1cccs1,27.5*,-9.5%,70.2*,.
c1ccc(COCCC2CO2)cc1 (stereo not given),-1.9,3.9%,-1.9,8.4%
O=C1NC(=O)N(Cc2ccco2)C(=O)/C1=C/C=C/c1ccco1,-0.1,-0.6%,-3.8,14.3%
Cc1ccc(NC(=O)COC(=O)/C=C/c2ccc(Br)o2)cc1S(=O)(=O)N(C)C,-2.7,-0.2%,15.2,0.7%
CC(=O)c1ccc(NC(=O)Cc2cccs2)cc1,27.6*,3.0%,.,-2.3%
O=c1[nH]cnc2sc(-c3ccccc3)cc12,55.9*,-4.5%,48.7,-72.3%
CC(C)OCCCNC(=O)c1ccc(Br)cc1,44.5*,1.4%,83.3,-20.0%
O=C(/C=C/c1ccc(Cl)cc1Cl)Nc1ccncc1,50.3*,-20.2%,95.8*,-15.7%
CCOC(=O)c1ccc(NC(=O)Nc2cccc(C)n2)cc1,-5.1,0.3%,0.9,.
COc1ccccc1CCc1nnc(CCC(=O)NCC[C@@H]2C[C@@H]3C=C[C@H]2C3)o1,12.5*,0.4%,24.1,-2.8%
CC(C)=CCc1c(O)cc2c(c1O)C(=O)CC(c1ccc(O)cc1)O2 (stereo not given),22.9*,-10.4%,29.3,-88.0%
COc1ccc(-c2[nH]ncc2CN2CCCC(C(=O)c3cccc(OC)c3)C2)cc1 (stereo not given),-3.6,-0.6%,-7.7,1.5%
O=C(Nc1cccc(Br)c1)c1cccc(OC(=S)N2CCOCC2)c1,41.2*,-3.1%,43.6*,-4.7%
CCCCOC(=O)/C(=C/C=C/c1ccccc1)NC(=O)c1ccccc1,48.6*,1.1%,40.8,.
C=CCn1c(-c2ccccc2)n[nH]c1=S,-0.9,-2.7%,12.4,12.7%
Cc1ccc(COc2ccc(C)nc2[N+](=O)[O-])cc1,49.5*,0.6%,83.5*,-4.9%
SMILES,CHX counter,SARS PLP yeast,Shiga toxin inh,NS1 inh
CCCCN=C1CC(C)(C)CC(=O)/C1=C(/O)CCC,7.5,-0.7%,-1.5,-3.3%
CCN(CC)CCOC(=O)c1ccc(NC(=O)/C=C/c2cccs2)cc1,74.8*,9.8%,117.9*,-4.4%
Nc1ccc(Cl)c(NC(=O)c2cccs2)c1,16.4*,0.3%,+,5.5%
CNc1oc(-c2ccco2)nc1C#N,0.2,4.5%,21.0,-1.8%
COc1ccc(CN(C)CC(=O)Nc2cccc(S(=O)(=O)N3CCCC3)c2)cc1F,.,1.4%,.,.
[Li+],.,.,.,0.0%
CNC(=O)c1cnn(-c2nc(-c3ccc(OC)cc3)cs2)c1C(F)(F)F,7.0,-3.2%,-5.9,0.3%
COC(=O)c1cc(NC(=O)c2ccc(C)cc2)c(=O)oc1C,24.8*,0.3%,42.7,-0.3%
C[C@@H]1Oc2ccc(C(=O)C[C@@H](C(=O)O)c3ccc4c(c3)OCO4)cc2O1,.,.,.,-3.1%
Cc1cc(C2=NNC(=NCCc3ccccc3)SC2)c(C)n1CC1CCCO1 (stereo not given),46.5*,3.3%,194.1*,.
C=C1C[C@]2(O)[C@@]3(C)CCC(=O)C(C)(C)C3=C(O)C(=O)[C@@]2(C)[C@@H]2C(=O)O[C@@](C)(C(=O)OC)C(=O)[C@@]12C,25.6*,4.8%,63.9*,5.5%
CCC(=O)Nc1ccc(NC(=O)c2ccccn2)cn1,34.7*,-3.9%,46.6*,-3.9%
CCC(CC)N1CCN(S(=O)(=O)c2ccc(OC)cc2)CC1,-0.7,4.8%,.,15.5%
C=CC[C@H](CC(=O)N(CCO)Cc1ccccc1)C(=O)N[C@H](COC(=O)[C@@H](CC=C)CC(=O)OC(C)(C)C)c1ccccc1,.,-5.4%,.,.
CC(C)CC1C2C(=O)N(c3ccccc3)C(=O)C2ON1c1ccccc1 (stereo not given),-0.8,-0.2%,9.1,5.4%
O=C(CSc1cn(CCNC(=O)c2cccs2)c2ccccc12)NC1CCCC1,13.5,-3.7%,17.1,-4.2%
Nc1ccc(N)cc1,35.3*,.,95.4*,.
CCSc1nnc(NC(=O)C2Cc3ccccc3CN2S(=O)(=O)CC)s1 (stereo not given),30.3*,3.1%,29.9,-20.2%
CCCN1CCN(C(=O)c2cccc3c2C(=O)N(CCOC)C3)CC1,-5.1,5.8%,-6.2,-7.0%
Cc1ccccc1/C=c1\s/c(=C\C(=O)C(C)(C)C)[nH]c1=O,24.1*,9.8%,42.3,5.7%
CS(=O)(=O)NN1C(=O)c2ccccc2NC1c1ccccc1F (stereo not given),0.1,0.9%,24.9,4.8%
O=C(NNc1cc(Cl)ccc1Cl)c1cccs1,-2.7,-3.2%,-2.2,-6.5%
COC(=O)c1cccc(NC(=O)c2cc3sccc3n2C)c1,28.8*,-4.2%,109.0*,-24.9%
CC(=O)OCC1OC(Sc2cccc3cccnc23)C(OC(C)=O)C(OC(C)=O)C1OC(C)=O (stereo not given),-2.6,1.0%,-30.1,-8.1%
CC(CO)(CO)Nc1ncnc2ccccc12,.,.,.,2.8%
SMILES,CHX counter,SARS PLP yeast,Shiga toxin inh,NS1 inh
COc1cccc(OCC(=O)N2CCN(C)CC2)c1,35.4*,4.2%,52.9*,6.3%
C=CCn1c(C)cc(C2=NNC(=NCc3ccccc3)SC2)c1C,62.1*,4.2%,110.9*,.
CCOc1ccc(/C=N/NC(=O)c2ccoc2C)cc1OC,78.5*,28.4%,76.7*,-21.1%
COc1ccc(/C=C/C(=O)O/N=C(\N)c2ccccc2)cc1OC,35.7*,5.5%,28.4*,-13.0%
COc1ccc(CC(=O)Nc2ccc(C(=O)Nc3nccs3)cc2)cc1OC,9.5,0.0%,30.2,.
O=C(Cn1c(=O)n(Cc2ccco2)c(=O)c2c3c(sc21)CCCCC3)c1ccccc1,12.3,0.0%,57.0*,?
C[C@H](CO)N1C[C@H](C)[C@@H](CN(C)S(C)(=O)=O)Oc2ccc(NC(=O)Nc3ccc4c(c3)OCO4)cc2C1=O,.,-15.2%,.,.
Cc1cccc(CCNC(=O)c2cccc(N3CCCC3=O)c2)c1,43.9*,2.4%,74.7*,-5.6%
Cc1nc2ccc(NC(=O)c3ccc(Cl)c([N+](=O)[O-])c3)cc2s1,0.9,5.4%,20.1,-1.6%
Nc1c(Cl)ncnc1NCc1cccnc1,-1.1,-0.4%,14.6,3.9%
O=S(=O)(NCc1cn2ccsc2n1)c1ccc(Oc2ccccc2)cc1,-2.6,3.0%,-11.1,-3.9%
Cc1nn2cc(-c3ccc(N)cc3)nc2s1,34.8*,-0.1%,69.3*,0.2%
